# BJeLR lethal: MLPCN primary cell-based screen for lethality selective to Ras in HRASV12 cells; BJeLR (HRASV12) viability, CellTiter-Glo ATP luminescence, 48 h; inhibition, % (test concentration not listed); 300,000 compounds, 0.17% hits; in the data active = inhibition above about 50%; inconclusive = no clear call, values can overlap the other calls
# Anthrax LF inh2: Bacillus anthracis LF protease inhibitors, primary screen, biochemical, multiplex microsphere, MLPCN library; multiplex microsphere protease cleavage assay; inhibition, % at 10 µM; 360,000 compounds, 0.12% hits; AID 588501, 2011; also: plate controls were buffer without enzyme for full effect and enzyme alone for no effect
# BoNT A protease: BoNT/A light chain protease inhibitors, primary screen, biochemical, flow cytometry, MLPCN library. Botulinum neurotoxin type A light chain protease (Clostridium botulinum A str. ATCC 3502). multiplex microsphere protease substrate cleavage. inhibition, % at 10 µM. 360,000 compounds, 0.17% hits. AID 588499, 2011; also: plate controls were buffer without enzyme for full effect and enzyme alone for no effect
# BoNT F protease: BoNT/F light chain protease inhibitors, primary screen, biochemical, flow cytometry, MLPCN library; Multiplex microsphere protease cleavage assay; 360,000 compounds, 0.22% hits; inhibition, % at 10 µM; in the data active = inhibition above about 35%, passing the limit was not always enough; inconclusive = no clear call, values can overlap the other calls; also: plate controls were buffer without enzyme for full effect and enzyme alone for no effect
# Autofluor counter: flagged as autofluorescent in microsphere protease counterscreen; AID 624483; fluorescence intensity (no concentration beside the values); 360,000 compounds, 3.1% hits; compound autofluorescence counterscreen, microsphere flow cytometry; stronger effect = higher value; in the data active = fluorescence intensity above about 16000; inconclusive = no clear call, values can overlap the other calls
# * marks the source's active call; other numbers are inactive results; u = inconclusive; x = no result given. The list is not random: actives were taken first. Their share in the collection is about 3.5%. Rule as the data show it, unless noted: active = inhibition above about 30%; inconclusive = no clear call, values can overlap the other calls; inactive = below that.
SMILES,BJeLR lethal,Anthrax LF inh2,BoNT A protease,BoNT F protease,Autofluor counter
COC(=O)CN(C#N)c1nc(N(C)C)nc(N(C)C)n1,-1.7,-1.5,0.3,2.6,4153
COc1ccc(C(=O)Nc2nc3cc(OC)c(OC)cc3c(=O)[nH]2)cc1,x,-2.4,-3.4,-5.1,25582*
Cc1nc2ncnn2c(N2CCN(C(=O)Cc3cccs3)CC2)c1C,1.1,-5.5,3.3,2.2,22223*
COc1cccc2c1C(=O)c1c(O)c3c(c(O)c1C2=O)C[C@@](O)(C(C)=O)C[C@@H]3O[C@H]1C[C@H](N)[C@H](O)[C@H](C)O1,x,-29.2,1.3,-24.4,4571
COc1ccc(NC(=S)NCCc2ccccc2OC)c(OC)c1,-10.4,-7.8,-0.2,-0.9,16398*
Cc1nc2cc(C)c(C)cc2s1,2.0,1.2,0.6,2.8,4430
COC(=O)c1ccccc1NC(=O)c1cc(-c2ccco2)on1,1.3,-0.1,0.3,-1.5,4529
CCCOc1ccc(NC(=O)C2CC(=O)N(C)C(=Nc3cccc(OC)c3)S2)cc1 (stereo unspecified),-2.1,-1.5,0.1,-4.0,2562
O=P(Cc1ccccn1)(c1ccccc1)c1ccccc1,-2.7,-3.2,-2.5,-3.3,24061*
CN(C)c1nc(OCCOC(=O)COc2ccc(Cl)cc2Cl)nc(N(C)C)n1,0.1,-7.1,0.5,1.1,21324*
Cc1cc(C)c(C#N)c(OCC(=O)c2ccc(Br)cc2)n1,3.6,1.4,u,-0.2,23283*
CSC1=NC=C(C#N)C2=NC(c3ccc(Cl)cc3)NN12 (stereo unspecified),x,2.7,0.0,1.0,4526
Cc1cccc(OCCCn2ccnc2)c1,5.1,-2.1,u,-2.0,21296*
CN(C)c1ccc(/C=C/[N+](=O)[O-])cc1,32.3,22.5,50.2*,48.1*,5524
S=c1nc(Cc2ccc(Cl)cc2)[nH]c2ccccc12,-3.1,4.9,-0.5,3.9,3395
COc1cccc(N2C(=O)CC(N3CCC(C(N)=O)(N4CCCCC4)CC3)C2=O)c1 (stereo unspecified),4.8,-2.9,-7.6,-10.3,26152*
COc1ccc(N2CC(C(=O)NCCCN3CCOCC3)CC2=O)cc1 (stereo unspecified),-5.3,1.4,0.5,2.3,23842*
c1ccc(N2CCN(c3ccccc3)C2c2cccs2)cc1,11.2,-2.5,-1.4,-7.1,22528*
O=C1CNC(=O)N1CC(=O)N1CCCc2ccccc21,-0.2,3.4,u,1.7,20063*
COc1cc(OC)cc(C(=O)N2CCN(C3CCCCC3)CC2)c1,-0.1,-3.4,-0.6,4.9,3788
COc1cccc(-n2c(SCC(=O)O)nnc2-c2cccnc2)c1,-1.6,-1.2,0.0,-2.4,10541
COc1ccccc1N1CCN(Cc2ccc(Br)s2)CC1,-2.6,-3.2,0.5,0.6,20319*
C=CCn1c(=O)c2c3c(sc2n2c(Nc4ccc(C(=O)OCC)cc4)nnc12)CCCC3,-6.0,1.0,-3.3,-8.4,17959*
CC(C)(C)NC(=O)CN(C(=O)CS(=O)CC(=O)Nc1ccc(F)cc1)c1cccc(F)c1 (stereo unspecified),2.5,-0.1,0.8,4.5,4227
CC1=CC(C)(C)N=C(NC#N)N1,-1.8,-1.1,0.8,1.6,19967*
SMILES,BJeLR lethal,Anthrax LF inh2,BoNT A protease,BoNT F protease,Autofluor counter
Cc1ccc(-c2[nH]nc3c2C(c2ccc(OC(=O)N4CCOCC4)cc2)C(C#N)=C(N)O3)cc1 (stereo unspecified),8.7,-4.9,u,-2.5,16622*
CCCCC1CCC(C(=O)Nc2ccccc2)CC1 (stereo unspecified),-1.9,-2.5,u,-1.4,16463*
CC1(C)CN(c2ccccc2)N(Cc2ccc(F)cc2)C1=O,-12.7,-1.1,7.5,10.9,18014*
COc1ccccc1N1CC(C(=O)OCC(=O)c2ccc(F)cc2)CC1=O (stereo unspecified),-9.6,-6.3,-0.2,-1.1,23806*
Cc1ccc2nc(CSc3nnc(-c4ccco4)n3-c3ccccc3)cc(=O)n2c1,14.6,-1.2,-0.5,0.6,22931*
COc1ccc(OCCNC(=S)Nc2cccc3ccccc23)cc1,-4.4,-2.2,-0.4,-3.4,22439*
CCC(C)NS(=O)(=O)c1ccc(S(=O)(=O)N2CCCC3(CCCCC3)C2)cc1 (stereo unspecified),4.5,-5.4,1.6,-0.5,21732*
COc1ccc([C@]2(C(C)C)ON(c3ccccc3C(F)(F)F)C2=O)cc1,x,-4.5,0.5,-5.4,4047
CC1=C(C(=O)Nc2cc(C(=O)NCCC(C)C)ccc2C)SCCO1,-11.2,2.5,2.4,-0.1,2897
COc1cc(CNc2ccc(C)c(C)c2)cc(OC)c1OC,23.0,-6.2,-4.0,-9.4,17356*
CCN(CC)c1ccc(/C=N/N2C(=O)c3ccccc3C2=O)cc1,0.2,-1.2,0.0,-4.6,2437
O=C(c1cc(-c2ccncc2)nc2ccccc12)N1CCN(c2ccccn2)CC1,-5.6,-2.2,-6.4,-8.0,17502*
COc1ncccc1C(=O)NCC(CC(=O)O)c1ccccc1 (stereo unspecified),-1.8,-8.1,-1.7,-5.6,16335*
Cc1nn(-c2cc(N3CCNCC3)ccc2[N+](=O)[O-])c(=O)c2ccccc12,9.7,-1.8,-0.4,-1.9,3082
COC(=O)C(O)(c1ccc(NC(=O)Oc2ccccc2)cc1)C(F)(F)F (stereo unspecified),-15.7,1.4,0.3,-4.1,2240
COc1ccc(CNC(=O)C2CCCN2)cc1OC (stereo unspecified),-0.1,1.2,-1.2,4.1,3177
COc1ccc(CN(C)CCCn2cnc3c(OC)ncnc32)cc1OC,x,1.6,-0.4,-1.2,3349
CCOC(=O)c1[nH]c(C)c(/C(O)=C2\C(=O)C(=O)N(CCN(C)C)C2c2cccc(OC)c2OC)c1C (stereo unspecified),-9.1,-4.1,3.3,3.4,18747*
O=C(c1ccco1)N1CCN(C(=O)c2nn3cccnc3c2Cl)CC1,-1.5,-1.1,0.4,-1.2,22749*
CCn1c(CSc2nc3ccccc3s2)nnc1SCC(=O)OC(C)(C)C,2.2,-2.5,-3.0,-5.8,16941*
COC(=O)C[C@H]1C=C[C@@H](C(C(=O)OC)C(=O)OC)CN1C(C)=O,x,-1.8,0.1,1.2,3524
O=C(O)c1ccc(-c2ccc(/C=c3/sc4nc5ccccc5n4c3=O)o2)cc1Cl,10.3,132.9*,31.7*,u,7041
Cc1ccc(S(=O)(=O)N2C[C@H]3C(=O)C[C@@H](c4ccccc4)N(S(C)(=O)=O)[C@H]3C[C@H]2c2ccccc2)cc1,x,-4.0,-0.1,-6.2,5493
O=C(NCC1CCOCC1)C1Cc2c(-c3ccccc3Oc3ccccc3)ccnc2O1 (stereo unspecified),x,-3.1,-0.3,0.1,3948
Cc1ccc(C(=O)COc2nc(C)cc(C)c2C#N)cc1,-0.6,-0.2,-1.1,-2.6,22443*
CC(=O)CSc1nnc(-c2ccc(S(=O)(=O)N3CCOCC3)cc2)n1C,-0.3,-0.6,-1.2,3.2,6054
CCOC(=O)N1CCN(C(=O)CSCC(=O)Nc2nc(-c3ccc(OC)cc3)cs2)CC1,x,-9.9,0.0,1.7,9601
